Holding throughout (test): PBM binding z-score (relative to random genomic background probes); higher = stronger binding; sequences stand for … in GC…GCGATTGACAGCGTAGAATGAAGG
The subject of experiment [1] is FXR:RXRa (NR concentration 270 nM, RXRa partner concentration 90 nM). The procedure, abridged: (§1)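 Random background probes are the reference for binding z-scores. These scores derive from regression-normalized fluorescence on custom Agilent 4×180K protein-binding microarrays incubated 1 h with ligand-free nuclear receptor dimers. Binding was detected with antibodies against each partner (one per run).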

In experiment [2] the test system is LXRa:RXRa (NR concentration 270 nM, RXRa partner concentration 90 nM). The procedure, abridged:
as §1

Experiment [3] relates to LXRa homodimer (NR concentration 270 nM). The procedure, abridged: as §1
Experiment [4] relates to LXRb:RXRa (NR concentration 270 nM, RXRa partner concentration 90 nM). Summed up: as §1
Experiment [5] deals with LXRb homodimer (NR concentration 270 nM). The procedure, abridged:
as §1

Experiment [6] deals with PPARa:RXRa (NR concentration 270 nM, RXRa partner concentration 90 nM). The procedure, abridged:
as §1

The test system of experiment [7] is PPARg:RXRa (NR concentration 180 nM, RXRa partner concentration 90 nM). Summed up:
as §1

Experiment [8] concerns PPARg:RXRa 270nM:90nM, anti-RXR (NR concentration 270 nM, RXRa partner concentration 90 nM). The procedure, abridged: as §1
Experiment [9] has as its system PPARg:RXRa 30nM:10nM, anti-RXR (NR concentration 30 nM, RXRa partner concentration 10 nM). Summed up: as §1
The subject of experiment [10] is PPARg:RXRa 90nM:30nM, anti-RXR (NR concentration 90 nM, RXRa partner concentration 30 nM). Summed up:
as §1

The subject of experiment [11] is PPARg:RXRa DBDmut IVT, anti-RXR (DBD mutation: RXRa K156A/R161A, NR concentration 270 nM, RXRa partner concentration 90 nM). The procedure, abridged:
as §1

Experiment [12] concerns PPARg:RXRa IVT, anti-PPARg (NR concentration 270 nM, RXRa partner concentration 90 nM). Summed up:
as §1

For experiment [13], the system named is PPARg DBDmut:RXRa IVT, anti-PPARg (DBD mutation: PPARg1 K132A/R137A, NR concentration 270 nM, RXRa partner concentration 90 nM). Summed up:
as §1

For experiment [14], the system named is PPARg DBDmut IVT, anti-PPARg (DBD mutation: PPARg1 K132A/R137A, NR concentration 270 nM). The procedure, abridged: as §1
In experiment [15] the test system is PPARg homodimer (NR concentration 180 nM). Summed up: as §1
The subject of experiment [16] is PXR:RXRa (NR concentration 270 nM, RXRa partner concentration 90 nM). The procedure, abridged:
as §1

Experiment [17] relates to PXR homodimer (NR concentration 270 nM). The procedure, abridged: as §1
Experiment [18] relates to RARa:RXR (NR concentration 270 nM, RXRa partner concentration 90 nM). Summed up: as §1
Experiment [19] deals with RARa homodimer (NR concentration 270 nM). The procedure, abridged:
as §1

For experiment [20], the system named is RARb:RXRa (NR concentration 270 nM, RXRa partner concentration 90 nM). The procedure, abridged:
as §1

In the case of GCGACTGGGGCATCAGCAGGTGACCATAACTTAA, the PBM binding z-score in experiment [1] was -0.501; in experiment [2] it was -0.679; in experiment [3], -0.385; in [4] it was 0.223; in experiment [5] it was -1.22; in [6], 0.831. Besides, the PBM binding z-score in experiment [7] was 0.922; in experiment [8], 0.832; in [9] it was -0.507; in [10], -0.0151; in experiment [11], 4.17; in [12], 3.33. Moreover, the PBM binding z-score is -0.697 in [13]; -0.862 in [14]; 0.0227 in experiment [15]; -0.51 in experiment [16]; -0.76 in experiment [17]; -0.136 in experiment [18]. Moreover, the PBM binding z-score is -0.252 in [19] and 0.702 in experiment [20].
In the case of AATACAGGGTCACTAGGCCATAGTAGGTACGAAT, the PBM binding z-score in experiment [1] amounted to 5.83; in experiment [2], 4.98; in experiment [3] it was 1.02; in [4] it was 4; in experiment [5], 0.913; in experiment [6], 6.01. Further, the PBM binding z-score in experiment [7] came to 8.68; in experiment [8], 6.76; in [9], 3.65; in experiment [10] it was 5.88; in [11] it was 4.35; in experiment [12], 6.47. The PBM binding z-score in [13] worked out at 2.07; in experiment [14], 1.76; in [15], 2.21; in experiment [16] it was 3.31; in experiment [17], 0.565; in experiment [18] it was 4.46. Besides, the PBM binding z-score was 0.595 in [19] and 4.11 in experiment [20].
Take ACTATTAGTTGAGACGAGGGCAACCGATAGGTTG: the PBM binding z-score in [1] is 0.538; in [2] it was 0.128; in [3], 0.022; in experiment [4], 0.22; in [5], 0.0471; in experiment [6] it was 0.636. Moreover, the PBM binding z-score in experiment [7] worked out at 0.774; in [8], 0.555; in experiment [9], 0.376; in experiment [10], 0.316; in experiment [11], 0.0589; in [12] it was 0.536. Moreover, the PBM binding z-score worked out at 0.785 in experiment [13]; 0.574 in experiment [14]; 0.059 in [15]; 1.64 in [16]; 0.413 in experiment [17]; 0.859 in experiment [18]. Besides, the PBM binding z-score in [19] stood at 0.982; in [20], 1.24.
With CTCGAAAGGTCGTGCCCAGGTGAGTATACCAAAC, the PBM binding z-score in experiment [1] was 5.26; in experiment [2], 3.99; in experiment [3], 0.422; in experiment [4], 3.22; in experiment [5], 0.542; in [6], 4.81. Further, the PBM binding z-score came to 2.54 in [7]; 3.88 in [8]; 1.14 in experiment [9]; 2.23 in experiment [10]; 0.771 in experiment [11]; 1.91 in [12]. In addition, the PBM binding z-score turned out to be 0.249 in [13]; 0.285 in experiment [14]; 2.38 in experiment [15]; 3.17 in experiment [16]; 0.0798 in experiment [17]; 4.63 in experiment [18]. Besides, the PBM binding z-score in [19] was determined as 0.0863; in experiment [20], 3.91.
Turning to GCTAATTGGTCAGTAAAAGGTCACACACCGGTCG, the PBM binding z-score in experiment [1] amounted to 3.55; in experiment [2], 4.31; in [3], 5.15; in experiment [4], 4.41; in experiment [5] it was 1.19; in experiment [6], 4.8. The PBM binding z-score in experiment [7] was 3.38; in [8] it was 4.52; in experiment [9], 2.45; in experiment [10], 3.96; in experiment [11], 1.17; in experiment [12] it was 3.09. Besides, the PBM binding z-score came to 0.371 in experiment [13]; 1.23 in [14]; 3.29 in [15]; 4.83 in experiment [16]; 1.25 in experiment [17]; 5.26 in experiment [18]. The PBM binding z-score in experiment [19] came to 2.18; in experiment [20] it was 4.66.
Turning to AGGATGAGGTTACCAAAGATCAGGGAAACGCTTG, the PBM binding z-score in experiment [1] turned out to be 1.74; in experiment [2] it was 6.04; in [3] it was 0.206; in experiment [4], 3.17; in experiment [5], 0.353; in experiment [6] it was 2.93. Besides, the PBM binding z-score in experiment [7] amounted to 1.55; in experiment [8] it was 1.76; in experiment [9], 0.744; in [10] it was 1.12; in experiment [11] it was 0.68; in experiment [12], 1.09. Further, the PBM binding z-score in [13] was determined as 0.557; in experiment [14], 0.461; in experiment [15] it was 1.12; in experiment [16], 1.47; in experiment [17], 0.27; in experiment [18] it was 2.02. The PBM binding z-score in experiment [19] stood at 0.36; in experiment [20] it was 2.12.
In the case of CGACCTAGGTCAGAACAGGACAGTGAAGGATGAT, the PBM binding z-score is 2.95 in [1]; 1.5 in [2]; 0.143 in [3]; 1.08 in experiment [4]; -0.535 in experiment [5]; 2.08 in [6]. Besides, the PBM binding z-score in experiment [7] is 1.55; in experiment [8], 1.2; in experiment [9], -0.0187; in [10] it was 0.682; in [11], 2.58; in [12], 2.09. For the same sequence, the PBM binding z-score in [13] is -0.486; in [14] it was -0.795; in [15], 1.04; in [16], 1.42; in experiment [17], -0.195; in experiment [18], 0.948. Besides, the PBM binding z-score in [19] was found to be 0.342; in experiment [20], 3.33.

The record behind these values is the supplement of paper PMC6555819.
